Here are results for four compounds from PubChem BioAssay.

Values joined by “and” are separate entries in the source; they are usually repeats but may differ in a detail not shown here. Equal entries are not always repeated. Active and inactive are the calls of the source.

A short description of experiment [1]: small molecules captured by biotinylated probe aFSTL3 – biochemical, small-molecule microarray, fluorescence 635/667, stem cell growth factor project, primary screen (AID 1064).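 Further: measures binding of the biotinylated anti-FSTL3 antibody to printed compounds.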 Conditions: higher = more signal.
Experiment [2] can be described thus: binders from COS7 lysate, DM2A8 probe, primary screen, torsin A project, cell lysate, small-molecule microarray, fluorescence 635/667 (AID 1065). The conditions noted are these: higher = more signal, COS7 lysate expressing mutant human TOR1A.
A short description of experiment [3]: small molecules captured by biotinylated probe aFGF2 – biochemical, small-molecule microarray, fluorescence 635/667, stem cell growth factor project, primary screen (AID 1067).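 Further: measures binding of biotinylated aFGF2 protein to printed compounds on slides; z-score merges feature fluorescence and signal-to-noise across triplicate slides.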 The conditions noted are these: higher = more signal.
Experiment [4] can be described thus: small molecules captured by biotinylated probe aFGF10 – biochemical, small-molecule microarray, fluorescence 635/667, stem cell growth factor project, primary screen (AID 1071).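 Further: score merges 667 nm spot intensity and signal to noise from triplicate slides.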 Conditions: higher = more signal.
Experiment [5] has as its target Neurogenic locus notch homolog protein 2 (Homo sapiens) (UniProt Q04721). The experiment can be described thus: small molecules binding Notch2 protein – biochemical, small-molecule microarray, 635 nm fluorescence, stem cell growth factors, primary screen (AID 1073). The conditions noted are these: higher = more signal.
The target in experiment [6] is Pro-neuregulin-1, membrane-bound isoform (Homo sapiens) (UniProt Q02297). The experiment can be described thus: small molecules binding neuregulin-1 protein – biochemical, small-molecule microarray, fluorescence 635/667, psychiatric disease protein project, primary screen (AID 1075).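 Further: score combines 667 nm spot fluorescence with signal to noise.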 The conditions noted are these: NRG1 binding, 635 nm fluorescence, higher = more signal.

In experiment [7] the test system is Neuregulin-1 EGF-like domain. The experiment can be described thus: small molecules binding NRG1 EGF domain – biochemical, small-molecule microarray, 635 nm fluorescence, primary screen (AID 1081).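 Further: binding of the protein to compounds printed on small-molecule microarray slides.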 Conditions: higher = more signal.
Experiment [8] can be described thus: FRG1 expression reporter modulators in myotubes – cell-based, C2C12 myotubes, firefly/Renilla luciferase, luminescence, FRG1 inhibition for FSHD, primary screen (AID 1084). Conditions: FRG1 promoter luciferase, higher = more signal, called active from +8 up or from −8 down.
Experiment [9] in a line: small molecules captured by biotinylated probe aFST – biochemical, small-molecule microarray, fluorescence 635/667, stem cell growth factor project, primary screen (AID 1086).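 Further: score merges 667 nm fluorescence with signal-to-noise of each printed compound spot.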 Conditions: higher = more signal.
Experiment [10] is described as follows: binders of probe aHhip on microarray, primary screen, stem cell growth factor project, biochemical, small-molecule microarray, fluorescence 635/667 (AID 1087).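 Further: score merges spot fluorescence at 667nm with spot signal to noise ratio.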 Conditions: higher = more signal.
Experiment [11] has as its system PRMT1 (protein arginine N-methyltransferase 1). The experiment can be described thus: small molecules binding arginine methyltransferase PRMT1 – biochemical, small-molecule microarray, 635 nm fluorescence, primary screen (AID 1088).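 Further: binding of Prmt1 protein to compounds spotted on small-molecule microarray slides.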 Conditions: higher = more signal.
Experiment [12] can be described thus: growth effects on S. cerevisiae YJM789 – YJM789 clinical isolate, OD600, 24 h, basal, primary screen (AID 1089).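 Further: growth of clinical yeast isolate S. cerevisiae YJM 789 seeded 1000 cells per well; test concentration not given here.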 Conditions: higher = more signal, called active from +8 up or from −8 down.
Experiment [13] in a line: S. pombe growth modifiers, basal conditions – strain 972, OD600, 24 h, no modulator, primary screen (AID 1090).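 Further: basal condition with compound alone and no growth modifier present; test concentration not given here.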 Conditions: S. pombe 972 growth, higher = more signal, called active from +8 up or from −8 down.
The nature of experiment [14]: budding yeast growth modifiers under rapamycin – strain BY4716, OD600, 96 h, primary screen (AID 1091). Further: test concentration not given here. The conditions noted are these: S. cerevisiae BY4716 + rapamycin, higher = more signal, called active from +8 up or from −8 down.
Experiment [15] has as its target Torsin-1A-interacting protein 2 (Homo sapiens) (UniProt Q8NFQ8). The experiment can be described thus: small molecules binding lysate-expressed LULL1 – cell lysate, human LULL1 lysate, 635/667 nm fluorescence, primary screen (AID 1092).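 Further: probe is lysate of COS7 cells overexpressing human LULL1; score merges per-feature 667 nm fluorescence with signal-to-noise.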 Conditions: small-molecule microarray, hLULL1 lysate binding, 635 nm fluorescence; higher = more signal.
The nature of experiment [16]: optical density change of DRC41 E. coli – strain DRC41, OD650, 24 h, E. coli filamentation project, primary screen (AID 1093).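 Further: MC1000 strain lacking acrAB efflux and sulA so SOS filamentation is blocked; test concentration not given here.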 Conditions: E. coli DRC41 growth, higher = more signal, called active from +8 up or from −8 down.
Experiment [17] is described as follows: probe aLefty2 binding to arrayed compounds – biochemical, biotinylated probe, 635/667 nm fluorescence, primary screen (AID 1094).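 Further: score merges spot fluorescence near 667 nm with spot signal-to-noise ratio.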 Conditions: small-molecule microarray, higher = more signal.
Experiment [18] deals with Noggin (protein binding on small-molecule microarray). The experiment can be described thus: small molecules binding Noggin protein – biochemical, 635/667 nm fluorescence, primary screen (AID 1095).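 Further: score merges 667 nm feature fluorescence with signal to noise over triplicate slides.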 The conditions noted are these: 635 nm fluorescence, higher = more signal.
The target of experiment [19] is Neurogenic locus notch homolog protein 3 (Homo sapiens) (UniProt Q9UM47). The experiment can be described thus: small molecules binding NOTCH3 protein – biochemical, 635/667 nm fluorescence, primary screen (AID 1096). Conditions: small-molecule microarray, 635 nm fluorescence, higher = more signal.
Sequence of Neurogenic locus notch homolog protein 3 (Homo sapiens) (Q9UM47 whole entry, looked up): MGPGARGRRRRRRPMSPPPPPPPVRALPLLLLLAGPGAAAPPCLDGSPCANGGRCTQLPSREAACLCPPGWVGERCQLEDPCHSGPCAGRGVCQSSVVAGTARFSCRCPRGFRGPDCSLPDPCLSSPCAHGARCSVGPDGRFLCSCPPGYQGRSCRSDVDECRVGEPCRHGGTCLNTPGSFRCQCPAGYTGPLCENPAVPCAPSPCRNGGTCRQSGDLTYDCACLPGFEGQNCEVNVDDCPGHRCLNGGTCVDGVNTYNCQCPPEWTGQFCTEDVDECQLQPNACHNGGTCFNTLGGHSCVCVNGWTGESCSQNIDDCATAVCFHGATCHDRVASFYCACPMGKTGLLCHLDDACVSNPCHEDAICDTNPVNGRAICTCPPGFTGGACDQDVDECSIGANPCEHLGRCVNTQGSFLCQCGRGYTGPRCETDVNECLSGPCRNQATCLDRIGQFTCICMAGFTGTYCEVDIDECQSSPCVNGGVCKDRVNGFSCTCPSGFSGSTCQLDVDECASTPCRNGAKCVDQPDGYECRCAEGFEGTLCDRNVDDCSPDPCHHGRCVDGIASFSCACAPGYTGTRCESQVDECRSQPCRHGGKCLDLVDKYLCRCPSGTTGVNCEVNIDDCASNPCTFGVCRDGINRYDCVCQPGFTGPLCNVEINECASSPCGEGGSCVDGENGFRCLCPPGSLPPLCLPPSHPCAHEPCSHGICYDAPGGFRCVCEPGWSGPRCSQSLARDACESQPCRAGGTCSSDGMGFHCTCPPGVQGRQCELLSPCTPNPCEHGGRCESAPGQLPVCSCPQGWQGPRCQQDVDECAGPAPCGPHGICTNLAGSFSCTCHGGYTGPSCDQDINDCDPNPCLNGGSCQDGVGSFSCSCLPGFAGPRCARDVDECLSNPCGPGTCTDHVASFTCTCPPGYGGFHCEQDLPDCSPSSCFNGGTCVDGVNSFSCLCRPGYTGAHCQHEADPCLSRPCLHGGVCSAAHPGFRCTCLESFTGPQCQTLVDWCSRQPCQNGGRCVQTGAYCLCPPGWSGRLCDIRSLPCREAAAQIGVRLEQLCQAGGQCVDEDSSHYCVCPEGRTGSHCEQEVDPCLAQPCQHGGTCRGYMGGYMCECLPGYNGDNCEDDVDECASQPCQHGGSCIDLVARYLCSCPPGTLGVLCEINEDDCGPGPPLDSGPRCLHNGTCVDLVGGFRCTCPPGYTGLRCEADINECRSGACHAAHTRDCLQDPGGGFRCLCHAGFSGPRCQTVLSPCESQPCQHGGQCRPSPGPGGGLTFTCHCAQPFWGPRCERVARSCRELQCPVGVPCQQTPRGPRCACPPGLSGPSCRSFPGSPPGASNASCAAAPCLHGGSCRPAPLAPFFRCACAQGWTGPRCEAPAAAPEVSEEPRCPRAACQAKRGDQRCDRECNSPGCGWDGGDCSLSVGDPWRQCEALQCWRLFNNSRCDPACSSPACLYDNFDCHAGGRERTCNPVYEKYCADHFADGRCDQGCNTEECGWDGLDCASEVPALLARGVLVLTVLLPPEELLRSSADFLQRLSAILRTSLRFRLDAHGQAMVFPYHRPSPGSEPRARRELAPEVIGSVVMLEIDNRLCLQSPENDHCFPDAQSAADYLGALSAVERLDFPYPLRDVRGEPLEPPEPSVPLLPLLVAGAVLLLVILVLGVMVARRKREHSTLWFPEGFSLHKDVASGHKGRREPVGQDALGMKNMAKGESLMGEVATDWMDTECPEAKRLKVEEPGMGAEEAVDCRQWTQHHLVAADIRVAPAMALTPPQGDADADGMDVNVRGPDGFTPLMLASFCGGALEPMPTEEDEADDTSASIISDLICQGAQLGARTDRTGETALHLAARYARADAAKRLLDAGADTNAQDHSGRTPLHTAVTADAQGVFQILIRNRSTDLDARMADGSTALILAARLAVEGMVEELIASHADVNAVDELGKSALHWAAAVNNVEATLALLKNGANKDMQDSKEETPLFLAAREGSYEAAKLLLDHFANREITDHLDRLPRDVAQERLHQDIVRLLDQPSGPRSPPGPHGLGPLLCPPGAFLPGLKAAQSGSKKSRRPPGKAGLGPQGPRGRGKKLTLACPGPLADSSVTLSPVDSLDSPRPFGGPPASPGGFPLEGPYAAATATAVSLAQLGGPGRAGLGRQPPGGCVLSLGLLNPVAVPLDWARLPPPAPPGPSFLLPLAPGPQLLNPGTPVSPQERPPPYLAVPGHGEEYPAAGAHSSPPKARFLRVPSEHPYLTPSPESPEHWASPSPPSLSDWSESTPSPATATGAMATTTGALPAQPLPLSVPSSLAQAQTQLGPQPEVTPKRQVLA
Experiment [20] can be described thus: probe aEGFR binding to arrayed compounds – biochemical, biotinylated probe, 635/667 nm fluorescence, primary screen (AID 1097).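 Further: probe is a biotinylated anti-EGFR antibody binding compounds printed on slides; score combines fluorescence near 667 nm and signal to noise of each spot.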 Conditions: small-molecule microarray, higher = more signal.

Sequence of Neurogenic locus notch homolog protein 2 (Homo sapiens) (Q04721 whole entry, looked up, canonical isoform): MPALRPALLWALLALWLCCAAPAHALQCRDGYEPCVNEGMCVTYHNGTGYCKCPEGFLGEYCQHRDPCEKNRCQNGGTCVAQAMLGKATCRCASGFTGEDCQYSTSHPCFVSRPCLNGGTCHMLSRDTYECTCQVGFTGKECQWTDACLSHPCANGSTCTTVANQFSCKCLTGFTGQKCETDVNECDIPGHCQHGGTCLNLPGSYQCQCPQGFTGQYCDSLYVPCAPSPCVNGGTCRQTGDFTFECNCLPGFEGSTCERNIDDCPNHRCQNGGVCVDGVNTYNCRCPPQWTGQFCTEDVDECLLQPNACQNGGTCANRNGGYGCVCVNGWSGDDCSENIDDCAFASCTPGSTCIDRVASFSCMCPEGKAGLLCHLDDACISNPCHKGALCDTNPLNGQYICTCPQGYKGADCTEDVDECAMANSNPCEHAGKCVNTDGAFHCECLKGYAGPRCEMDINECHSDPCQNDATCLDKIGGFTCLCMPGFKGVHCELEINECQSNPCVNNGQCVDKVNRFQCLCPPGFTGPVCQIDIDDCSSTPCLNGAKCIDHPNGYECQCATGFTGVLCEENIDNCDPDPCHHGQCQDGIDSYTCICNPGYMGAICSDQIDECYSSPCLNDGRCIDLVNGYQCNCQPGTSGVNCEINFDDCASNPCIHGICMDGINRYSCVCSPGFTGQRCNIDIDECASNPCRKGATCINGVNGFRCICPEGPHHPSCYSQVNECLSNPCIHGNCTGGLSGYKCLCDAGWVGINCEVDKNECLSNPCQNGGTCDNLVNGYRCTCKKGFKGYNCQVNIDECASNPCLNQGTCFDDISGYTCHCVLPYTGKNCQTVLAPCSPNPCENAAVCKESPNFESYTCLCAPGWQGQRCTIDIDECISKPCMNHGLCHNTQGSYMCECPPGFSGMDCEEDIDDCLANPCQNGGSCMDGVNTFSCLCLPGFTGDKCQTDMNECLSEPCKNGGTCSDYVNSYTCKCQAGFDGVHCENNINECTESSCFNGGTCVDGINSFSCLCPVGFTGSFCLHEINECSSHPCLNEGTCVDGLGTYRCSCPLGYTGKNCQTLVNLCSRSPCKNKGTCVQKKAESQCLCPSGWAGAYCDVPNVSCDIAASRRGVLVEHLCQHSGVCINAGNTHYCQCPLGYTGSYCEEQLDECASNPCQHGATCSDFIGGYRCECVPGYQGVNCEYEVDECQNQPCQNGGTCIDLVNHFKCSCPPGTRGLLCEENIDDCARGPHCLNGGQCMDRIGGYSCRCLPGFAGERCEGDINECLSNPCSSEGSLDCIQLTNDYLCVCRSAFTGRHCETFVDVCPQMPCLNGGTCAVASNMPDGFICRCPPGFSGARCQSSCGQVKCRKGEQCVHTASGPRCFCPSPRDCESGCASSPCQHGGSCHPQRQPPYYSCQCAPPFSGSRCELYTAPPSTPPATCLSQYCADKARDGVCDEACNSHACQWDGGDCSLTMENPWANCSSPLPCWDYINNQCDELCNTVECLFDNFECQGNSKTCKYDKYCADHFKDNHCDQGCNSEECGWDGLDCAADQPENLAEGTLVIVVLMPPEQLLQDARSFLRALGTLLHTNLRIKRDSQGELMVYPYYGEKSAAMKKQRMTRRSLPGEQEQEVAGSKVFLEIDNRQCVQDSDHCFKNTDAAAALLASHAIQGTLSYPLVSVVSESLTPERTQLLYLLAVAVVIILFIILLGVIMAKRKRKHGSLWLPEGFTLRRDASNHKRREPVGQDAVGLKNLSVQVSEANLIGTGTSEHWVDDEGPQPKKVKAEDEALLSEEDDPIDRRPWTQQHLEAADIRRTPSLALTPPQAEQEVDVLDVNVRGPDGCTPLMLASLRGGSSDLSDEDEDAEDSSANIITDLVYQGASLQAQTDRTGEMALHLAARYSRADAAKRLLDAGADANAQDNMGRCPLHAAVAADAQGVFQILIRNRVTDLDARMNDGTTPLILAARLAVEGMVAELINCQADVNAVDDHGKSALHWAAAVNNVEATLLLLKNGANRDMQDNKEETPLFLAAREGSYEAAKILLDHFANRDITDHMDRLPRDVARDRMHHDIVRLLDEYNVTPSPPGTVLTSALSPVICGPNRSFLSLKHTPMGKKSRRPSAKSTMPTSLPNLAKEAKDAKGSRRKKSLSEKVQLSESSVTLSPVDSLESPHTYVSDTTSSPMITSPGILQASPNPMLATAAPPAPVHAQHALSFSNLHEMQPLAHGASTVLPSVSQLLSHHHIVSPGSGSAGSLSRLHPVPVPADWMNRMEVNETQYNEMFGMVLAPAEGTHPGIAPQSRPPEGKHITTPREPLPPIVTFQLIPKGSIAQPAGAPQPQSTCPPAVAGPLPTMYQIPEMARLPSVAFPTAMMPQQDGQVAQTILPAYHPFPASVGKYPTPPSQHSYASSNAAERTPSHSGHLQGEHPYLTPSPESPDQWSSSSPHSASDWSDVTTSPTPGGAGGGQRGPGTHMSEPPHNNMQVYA

With `CC[C@@H]1C(Sc2ccccc2)C(C(=O)O)[C@H](c2ccc(C)cc2)N1S(=O)(=O)c1ccc(C)cc1` (stereo not given in full), the composite z-score was 0.249 and -0.499 in experiment [1]; 0.364 and -0.0981 in experiment [2]; 0.0013 and 0.166 in experiment [3]; 0.579 and 0.288 in [4]; 1.56 and 1.12 in experiment [5]; 1.82 and 1.91 in experiment [6]. The composite z-score was 1.39 and 1.2 in [7]; 0.254 and 1.05 in experiment [9]; -0.179 and -0.0994 in [10]; 1.25 and 1.49 in experiment [11]; 2.66 and 3.19 in [15]; 0.149 and -0.0615 in experiment [17]. In addition, the composite z-score was -0.0727 and -0.216 in experiment [18]; 1.11 and 1.07 in experiment [19]; -0.0025 and -0.114 in experiment [20]. The z-score in [8] is -3.66 (inactive) and -3.89 (inactive); in experiment [12] it was -0.768 (inactive) and -2.59 (inactive); in experiment [13], 0.796 (inactive) and -0.975 (inactive); in [14], -0.451 (inactive) and -0.576 (inactive); in experiment [16], -0.889 (inactive) and -0.743 (inactive).

For the compound `CON(C)C(=O)c1nnc2c3ccccc3n(S(=O)(=O)c3ccc(C)cc3)c2n1`, the composite z-score is -0.492 and -0.386 in experiment [1]; 0.216 and 0.226 in experiment [2]; -0.208 and 0.0937 in experiment [3]; 0.455 and 0.814 in experiment [4]; 0.81 and 0.675 in experiment [5]; 1.08 and 0.789 in experiment [6]. Moreover, the composite z-score in experiment [7] is 0.804 and 1.19; in experiment [9] it was -0.458 and 0.184; in [10] it was 0.12 and 0.28; in experiment [11], -0.0043 and 1.58; in experiment [15], 1.2 and 1.93; in experiment [17] it was -0.0944 and -0.229. Also, the composite z-score is 0.423 and 0.772 in experiment [18]; 0.233 and 1.04 in experiment [19]; -0.0238 and -0.171 in experiment [20]. For the same compound, the z-score in experiment [8] was 161 (active) and 193 (active); in [12], -0.461 (inactive) and 0.111 (inactive); in experiment [13], -0.823 (inactive) and -1.05 (inactive); in experiment [14], 0.171 (inactive) and -0.671 (inactive); in experiment [16] it was 0.155 (inactive) and 0.517 (inactive).

Consider `COC(=O)[C@@]1(Cc2ccccc2)[C@H]2c3cc(C(=O)N(C)C)n(C[C@H](O)CO)c3C[C@H]2CN1C(=O)c1ccccc1`, for which the composite z-score in experiment [1] was 0.323 and 0.439; in experiment [2], -0.347 and 0.188; in experiment [3], 0.0002 and -0.0065; in [4], 0.122 and 0.158; in experiment [5] it was 1.15 and 1.53; in [6] it was 2.1 and 2.01. Also, the composite z-score in [7] is 1.47 and 1.03; in experiment [9], 0.606 and 0.955; in [10], 0.174 and 0.192; in experiment [11], -0.576 and -0.197; in [15] it was 3.69 and 2.3; in [17], -0.052 and 0.0305. Besides, the composite z-score in experiment [18] was -0.634 and -0.737; in [19] it was -0.349 and -0.0109; in experiment [20] it was -0.228 and 0.0395. The z-score in experiment [8] is 1.92 (inactive) and 0.827 (inactive); in experiment [12], 0.745 (inactive) and 0.53 (inactive); in [13], -0.421 (inactive) and 0.883 (inactive); in experiment [14] it was 0.565 (inactive) and 0.696 (inactive); in [16], -0.527 (inactive) and -0.856 (inactive).

In the case of `C=CCN(Cc1ccccc1)C(=O)C1N(CCCCCCO)C(=O)C2C(C(=O)O)C3C=CC21O3` (stereo not given), the composite z-score in experiment [1] is 1.09 and 1.2; in experiment [2], -1.16 and -1.37; in experiment [3], -0.236 and -0.323; in experiment [4], -1.2 and -1.78; in experiment [5] it was -1.18 and -1.23; in experiment [6], 0.614 and 0.705. Further, the composite z-score in [7] was 1.41 and 1.4; in experiment [9] it was -0.841 and -0.708; in [10], -0.5 and -0.204; in experiment [11] it was -0.487 and -1.4; in experiment [15], 1.83 and 1.79; in [17], -0.0265 and 0.0515. In addition, the composite z-score is -1.9 and -1.38 in experiment [18]; -1.59 and -0.439 in [19]; -0.322 and -0.246 in [20]. Besides, the z-score in experiment [8] was 0.639 (inactive) and -0.331 (inactive); in [12] it was 0.101 (inactive) and -1.39 (inactive); in [13], 0.624 (inactive) and -0.642 (inactive); in experiment [14], -0.889 (inactive) and -1.51 (inactive); in [16] it was -0.142 (inactive) and 1.19 (inactive).
